In all, about 400,000 compounds went through this assay and about 13,000 (3.2%) were called active. Another 18% or so got no clear call; they are omitted. The sample holds actives, similar compounds and a random draw of the others, so the mix is not that of the screen. Values without a mark were called inactive. The call rests on the fitted dose curve; in most records, active means well fitted cell-killing curve with a large enough effect; inconclusive means small, poorly fitted or top-dose-only effect, or effect the other way; inactive means flat fitted curve, though single readings scatter.
Assay: qHTS assay for MDR1-selective chemotherapeutics: Primary screen using the drug-selected MDR subline cells KB-V1; further: nearly all actives have a fitted effect of over 60% in size
Details: KB-V1 MDR cells viability, CellTiter-Glo, 72 h; series mostly up to 46.1 µM; activity change, negative = cytotoxicity: at the top concentration
Excerpt: A prime difficulty in effectively treating cancer is the development of cellular resistance to multiple structurally unrelated anticancer drugs, a phenomenon known as multidrug resistance (MDR). […] Numerous strategies to overcome P-gp-mediated MDR have been explored, including the design of drugs that evade recognition and efflux, and development of inhibitors to block efflux and restore drug accumulation. […] An alternative approach is to exploit resistance by identifying drugs that target MDR cells over the non-resistant parental cells from which they were selected. […] The development of MDR1-selective agents represents a new strategy for resolving multidrug resistance, as it remains a long-standing clinical challenge for cancer chemotherapy.
Our goal is to identify compounds that selectively kill P-gp-expressing MDR cells. We will identify MDR1-selective compounds by comparing toxicity of compounds in the screening library against parental, drug-naive (KB-3-1) adenocarcinoma cells as well as their drug-selected MDR sub-line (KB-V1). The differential toxicity of compounds against these two cell lines will be used to identify MDR1-selective compounds, whose cytotoxicity is potentiated, rather than diminished, by P-gp expression. This assay will be utilized to conduct a quantitative high-throughput screen (qHTS) in collaboration with the NIH Chemical Genomics Center to identify selective agents, and probe hits arising from the screen will be validated using secondary assays and characterized through a well-established follow-up research program. This screen was run against the entire NCGC library collection of about 400,000 compounds.
NIH Molecular Libraries Probe Production Network [MLPCN]
NIH Chemical Genomics Center [NCGC]
PI: Michael Gottesman, National Cancer Institute, NIH
Briefly, 5 microL of media containing either KB-V1 cells (columns 1-2, 4-48) are dispensed into Greiner white, treated solid-bottom 1536-well assay plates (media-only control is added to column 3). Compounds are then transferred via Kalypsys pin tool equipped with 1536-pin array (10 nL slotted pins, V&P Scientific, San Diego, CA). Following addition of compound, the plates are incubated at 37 degrees C for 72 hours. CellTiter-Glo (2.5 µL/well) is then added, and the plates are read in a ViewLux reader (Perkin-Elmer, clear luminescence filter, 1 second exposure, 1x binning) following a 10 minute incubation. All cells are dispensed in DMEM phenol-red free media containing 10% FBS.
Library plates were screened starting from the lowest and proceeding to the highest concentration. Vehicle-only plates, with DMSO being pin-transferred to columns 5-48, will be inserted uniformly at the beginning and the end of each library in order to monitor and record any shifts in the background, which can be affected by reagent dispensers or loss in enzyme activity over time. Screening data will be corrected, normalized, and concentration-effect relationships will be derived by using publicly-available NCGC, NCATS curve fitting algorithms (http://ncgc.nih.gov/pub/openhts).
On the % scale 0 is the no-effect control and ±100 the full control effect; potency means the concentration at half of the fitted maximal effect.

| Structure (SMILES) | Potency | activity change, negative = cytotoxicity [%] |
| --- | --- | --- |
| Cc1ccc(C)c2sc(NC(=O)c3ccc(S(=O)(=O)N4CCCC4)cc3)nc12 |  | 8.13 |
| CN(Cc1ccccc1)C(=O)CSc1nc2ccccc2[nH]1 |  | -16 |
| O=S1(=O)CC(N2CCN(CCO)CC2)CN1Cc1cn(Cc2cccc(Cl)c2)nn1 (stereo not drawn) |  | -3.69 |
| CC(C)C[C@H]1CNC(=O)C(=O)N1C[C@@H]1CCCN1C[C@H](Cc1ccccc1)N1C[C@H](CC(C)C)N(CC2CCCCCC2)C(=O)C1=O |  | 1.82 |
| CCc1nc2onc(C)c2c(=O)n1CC(=O)O |  | 20.4 |
| COc1ccc(-c2ccc(C(=O)NCCN3CCOCC3)c3occc23)c(C)c1 |  | 0 |
| CC(=O)Nc1ccc2nc(SCCOc3cc(C)cc(C)c3)sc2c1 |  | -6.54 |
| Cc1nc2ccccc2nc1CC(O)(c1ccccc1)c1ccccc1 |  | -13.9 |
| O=C(NCc1ccc2c(c1)OCO2)c1sccc1Br |  | -18.2 |
| COCCNC(=O)CSc1nc(N)c(NC(=O)c2ccco2)c(=O)[nH]1 |  | -3.82 |
| O=C(Cn1nc(C(F)(F)F)c2c1CCC2)NCc1ccc(F)cc1 | 11.6 µM (active) |  |
| CCN(CC)c1ccc(NC(=O)CN2CCN(CC(=O)Nc3ccc(Cl)cc3)CC2)cc1 |  | -7.77 |
| O=C(CSc1nc2ccccc2c(=O)n1Cc1ccc(F)cc1)NCC1CCCO1 (stereo not drawn) |  | -5.78 |
| Cc1[nH]c2ccccc2c1C(=O)C(C)Sc1nnc(C2CC2)o1 (stereo not drawn) | 7.31 µM (active) |  |
| O=C(NC1CCN(C(=S)Nc2ccc(Cl)cc2)CC1)C1CCCCC1 |  | 1.93 |
| CC(=O)c1ccc(NC(=O)CSc2nc3ccccc3c(=O)n2CCCN2CCOCC2)cc1 |  | -11.8 |
| FC(F)(F)c1ccccc1Cc1c(-c2ccccc2)nc2c3ccccc3ccn12 |  | 5.23 |
| O=S(=O)(N1CCOCC1)N1CCN(c2ccccc2F)CC1 |  | -16.5 |
| COc1ccc(S(=O)(=O)N2CCCCC2c2cc(C(=O)NCc3ccc(F)cc3)no2)cc1 (stereo not drawn) |  | -24.5 |
| O=[N+]([O-])c1ccc(NS(=O)(=O)c2ccccc2)c(Cl)c1 | 23.1 µM (active) |  |
| COc1ccccc1CCNC(=O)C(=O)NCCC1CCCCN1S(=O)(=O)c1cccs1 (stereo not drawn) |  | -9.95 |
| COc1ccc2cc(CNc3ccc(OC)c(OC)c3)c(=O)n(CC(=O)Nc3ccccc3F)c2c1 |  | -29.6 |
| CC(=O)NC1=NN(C(C)=O)C(C)(c2ccc(Cl)s2)S1 (stereo not drawn) | 5.8 µM (active) |  |
| COc1ccc(C(CCN(Cc2ccc(OC)c(OC)c2)C(=O)CCl)c2ccccc2)cc1 (stereo not drawn) | 20.6 µM (active) |  |

| Structure (SMILES) | Potency | activity change, negative = cytotoxicity [%] |
| --- | --- | --- |
| O=C(NC1CCCCC1)C(c1cc2ccccc2o1)n1c(=O)c(-c2ccco2)nc2ccccc21 (stereo not drawn) |  | 0.699 |
| CCOc1ncccc1C(=O)Nc1ccc(S(=O)(=O)Nc2nc(C)cc(C)n2)cc1 | 20.6 µM (active) |  |
| CN(C)c1ccnc(Nc2ccc(F)cc2)c1C#N |  | 4.23 |
| CCCN1CCN(C(=O)CCCNC(=O)c2ccc(Cl)cc2)CC1 |  | -6.51 |
| O=C(NCc1cccs1)C1CCN(S(=O)(=O)c2ccc3c(c2)OCCO3)CC1 |  | 10.7 |
| CCOC(=O)c1cccc(NC(=O)C(Cc2ccccc2)NS(=O)(=O)c2cccc3nsnc23)c1 (stereo not drawn) |  | -8.85 |
| CCCCn1nnnc1C1(C)CCC(=O)N1Cc1ccc(OC)c(OC)c1 (stereo not drawn) |  | -7.85 |
| Cc1cc(F)ccc1NS(=O)(=O)c1ccc(-n2cccn2)cc1 |  | -19.7 |
| CCc1cccc(NC(=O)c2cnc(N3CCOCC3)c3ccccc23)c1 |  | -2.64 |
| O=C(NCCc1ccccc1)C1CCN(S(=O)(=O)c2ccc(Br)s2)CC1 | 2.06 µM (active) |  |
| Cc1ccc(F)c(S(=O)(=O)NC(=O)C2(C)CCN2C(=O)c2ccco2)c1 (stereo not drawn) |  | 2.85 |
| Cc1cc(O)cc(O)c1C(=O)Cc1cnn(-c2ccccc2)c1 | 16.4 µM (active) |  |
| C[C@@H]1CCCCO[C@H](CN(C)Cc2ccccc2)[C@@H](C)CN([C@H](C)CO)C(=O)c2cc(NS(=O)(=O)c3ccc(Cl)cc3)ccc2O1 |  | -12.7 |
| CC1=C(C(=O)Nc2ccccc2Cl)C(c2cccs2)n2ncnc2N1 (stereo not drawn) |  | -6.43 |
| COc1ccc(OC)c(C(=O)c2coc3ccc(O)c(CN4CCOCC4)c23)c1 | 7.31 µM (active) |  |
| O=C(Cn1nnc(-c2ccc3c(c2)OCO3)n1)NCc1ccco1 |  | 17.1 |
| COc1ccc(Cl)cc1-c1cc(C(=O)Nc2cc(OC)c(OC)c(OC)c2)[nH]n1 |  | -24.4 |
| CCN1C(=O)c2ccccc2S(=O)c2ccc(C(=O)NCc3ccc(F)cc3)cc21 (stereo not drawn) |  | -21.4 |
| O=C(Nc1ccccn1)c1sc2ccc([N+](=O)[O-])cc2c1Cl |  | -9.59 |
| N#CCSc1nc2ccc(N3CCOCC3)cc2c(=O)n1CCc1ccccc1 | 3.26 µM (active) |  |
| Cc1ccc(S(=O)(=O)c2nnn3c2nc(N2CCN(c4ccccc4F)CC2)c2cc(Cl)ccc23)cc1C |  | 0 |
| COc1cccc(OC)c1C(=O)N1CCN(Cc2ccccc2F)CC1 |  | 2.02 |
| O=c1c2c(nc3n1CCCCC3)sc1c(O)cccc12 |  | -5.57 |
| CCc1ccc(OCCCn2c(CCCNC(=O)C3CCCCC3)nc3ccccc32)cc1 |  | -0.972 |

Source: PubChem BioAssay AID1347076 (National Center for Advancing Translational Sciences (NCATS), 2019)
